The values that follow come from ChEMBL document CHEMBL1961873, “Compounds: GSK PKIS; Assays: Nanosyn kinase panel” (2012).

Assay [1] addresses Mitogen-activated protein kinase 3 (Homo sapiens) (UniProt P27361). As to conditions: at 1 µM.
Assay [2] deals with SRSF protein kinase 3 (Homo sapiens) (UniProt Q9UPE1). The settings on record: at 0.1 µM.
Assay [3] shares this target. The settings on record: at 1 µM.
In assay [4] the target is Mitogen-activated protein kinase 14 (Homo sapiens) (UniProt Q16539). As to conditions: at 0.1 µM.
For assay [5] the target is unchanged. As to conditions: at 1 µM.
The target in assay [6] is Mitogen-activated protein kinase 11 (Homo sapiens) (UniProt Q15759). The settings on record: at 0.1 µM.
Assay [7] has the same target. The settings on record: at 1 µM.
Assay [8] addresses T1, Mitogen-activated protein kinase 13 (Homo sapiens) (UniProt O15264).
T1 sequence (whole entry): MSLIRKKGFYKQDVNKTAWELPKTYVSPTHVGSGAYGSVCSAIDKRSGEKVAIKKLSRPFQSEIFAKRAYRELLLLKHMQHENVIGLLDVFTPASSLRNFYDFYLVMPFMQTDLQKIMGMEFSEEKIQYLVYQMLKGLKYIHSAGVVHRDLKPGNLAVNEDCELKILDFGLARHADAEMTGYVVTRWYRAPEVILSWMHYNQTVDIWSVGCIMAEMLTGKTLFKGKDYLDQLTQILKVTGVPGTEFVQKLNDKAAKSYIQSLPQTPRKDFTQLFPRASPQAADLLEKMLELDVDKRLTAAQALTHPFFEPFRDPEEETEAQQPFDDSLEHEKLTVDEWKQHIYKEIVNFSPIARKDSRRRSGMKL
The settings on record: at 0.1 µM.

Assay [9] addresses T1, Mitogen-activated protein kinase 13 (Homo sapiens). As to conditions: at 1 µM.
In assay [10] the target is T2, Mitogen-activated protein kinase 12 (Homo sapiens) (UniProt P53778).
T2 sequence (whole entry): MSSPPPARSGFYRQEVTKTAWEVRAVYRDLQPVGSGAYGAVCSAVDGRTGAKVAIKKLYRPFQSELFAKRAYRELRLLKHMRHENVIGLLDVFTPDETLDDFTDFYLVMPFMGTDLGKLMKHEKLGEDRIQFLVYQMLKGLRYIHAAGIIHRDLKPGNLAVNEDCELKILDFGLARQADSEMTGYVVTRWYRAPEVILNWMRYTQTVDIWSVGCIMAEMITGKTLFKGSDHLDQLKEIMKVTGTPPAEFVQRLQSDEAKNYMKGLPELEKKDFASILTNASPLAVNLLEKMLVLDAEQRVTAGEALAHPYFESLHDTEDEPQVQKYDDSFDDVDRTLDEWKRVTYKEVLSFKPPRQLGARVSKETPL
As to conditions: at 0.1 µM.

The target of assay [11] is T2, Mitogen-activated protein kinase 12 (Homo sapiens). The settings on record: at 1 µM.
Assay [12] concerns the target SRSF protein kinase 1 (Homo sapiens) (UniProt Q96SB4). The settings on record: at 0.1 µM.
Assay [13] shares this target. As to conditions: at 1 µM.
Assay [14] addresses Phosphatidylinositol 4,5-bisphosphate 3-kinase catalytic subunit alpha isoform (Homo sapiens) (UniProt P42336). As to conditions: at 0.1 µM.
The target is the same in assay [15]. The settings on record: at 1 µM.
The target in assay [16] is T3, Phosphatidylinositol 4,5-bisphosphate 3-kinase catalytic subunit delta isoform (Homo sapiens) (UniProt O00329).
T3 sequence (whole entry): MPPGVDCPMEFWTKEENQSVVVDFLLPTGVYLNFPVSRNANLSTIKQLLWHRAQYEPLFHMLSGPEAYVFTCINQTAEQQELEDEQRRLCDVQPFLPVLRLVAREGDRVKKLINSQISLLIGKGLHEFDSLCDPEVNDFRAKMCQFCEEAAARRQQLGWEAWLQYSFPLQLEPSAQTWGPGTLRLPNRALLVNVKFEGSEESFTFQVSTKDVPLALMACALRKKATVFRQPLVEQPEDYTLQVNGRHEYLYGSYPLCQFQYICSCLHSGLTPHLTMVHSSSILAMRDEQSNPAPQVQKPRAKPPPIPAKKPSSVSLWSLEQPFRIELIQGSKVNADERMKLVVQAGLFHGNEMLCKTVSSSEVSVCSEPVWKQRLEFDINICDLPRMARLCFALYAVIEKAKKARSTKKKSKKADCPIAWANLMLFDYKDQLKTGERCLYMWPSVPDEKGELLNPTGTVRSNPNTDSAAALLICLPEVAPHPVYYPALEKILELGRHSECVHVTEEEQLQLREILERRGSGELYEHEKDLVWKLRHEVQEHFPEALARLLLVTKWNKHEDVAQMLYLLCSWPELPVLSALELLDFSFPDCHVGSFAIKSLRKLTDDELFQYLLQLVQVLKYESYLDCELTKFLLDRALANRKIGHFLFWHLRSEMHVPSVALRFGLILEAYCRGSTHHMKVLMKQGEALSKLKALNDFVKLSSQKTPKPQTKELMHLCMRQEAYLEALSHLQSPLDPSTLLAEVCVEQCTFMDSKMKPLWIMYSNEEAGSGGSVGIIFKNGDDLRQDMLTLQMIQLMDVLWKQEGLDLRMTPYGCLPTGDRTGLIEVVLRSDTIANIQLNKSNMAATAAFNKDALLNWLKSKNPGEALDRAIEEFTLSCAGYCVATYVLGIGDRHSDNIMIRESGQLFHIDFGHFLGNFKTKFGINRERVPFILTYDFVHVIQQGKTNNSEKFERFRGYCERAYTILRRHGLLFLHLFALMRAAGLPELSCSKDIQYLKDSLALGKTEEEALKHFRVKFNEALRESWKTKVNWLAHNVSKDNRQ
As to conditions: at 0.1 µM.

In assay [17] the target is T3, Phosphatidylinositol 4,5-bisphosphate 3-kinase catalytic subunit delta isoform (Homo sapiens). As to conditions: at 1 µM.
The target of assay [18] is Phosphatidylinositol 4-kinase beta (Homo sapiens) (UniProt Q9UBF8). The settings on record: at 0.1 µM.
Assay [19] has the same target. The settings on record: at 1 µM.
The target of assay [20] is Sphingosine kinase 1 (Homo sapiens) (UniProt Q9NYA1). As to conditions: at 0.1 µM.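 Also: mean percent inhibition of SPHK1 activity, measured within the GSK PKIS screening panel.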
Sphingosine kinase 1 (Homo sapiens), sequence (Q9NYA1 whole entry): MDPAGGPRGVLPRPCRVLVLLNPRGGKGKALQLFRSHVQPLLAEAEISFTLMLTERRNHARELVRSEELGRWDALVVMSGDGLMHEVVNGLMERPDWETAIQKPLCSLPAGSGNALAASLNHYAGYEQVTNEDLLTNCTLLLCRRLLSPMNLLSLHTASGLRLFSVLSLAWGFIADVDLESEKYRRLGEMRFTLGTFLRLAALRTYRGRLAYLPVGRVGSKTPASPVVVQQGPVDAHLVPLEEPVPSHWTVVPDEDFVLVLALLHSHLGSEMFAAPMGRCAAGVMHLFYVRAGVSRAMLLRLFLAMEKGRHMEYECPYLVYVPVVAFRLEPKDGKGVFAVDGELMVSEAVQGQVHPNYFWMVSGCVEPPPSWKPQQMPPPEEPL

Mitogen-activated protein kinase 3 (Homo sapiens), sequence (P27361 whole entry): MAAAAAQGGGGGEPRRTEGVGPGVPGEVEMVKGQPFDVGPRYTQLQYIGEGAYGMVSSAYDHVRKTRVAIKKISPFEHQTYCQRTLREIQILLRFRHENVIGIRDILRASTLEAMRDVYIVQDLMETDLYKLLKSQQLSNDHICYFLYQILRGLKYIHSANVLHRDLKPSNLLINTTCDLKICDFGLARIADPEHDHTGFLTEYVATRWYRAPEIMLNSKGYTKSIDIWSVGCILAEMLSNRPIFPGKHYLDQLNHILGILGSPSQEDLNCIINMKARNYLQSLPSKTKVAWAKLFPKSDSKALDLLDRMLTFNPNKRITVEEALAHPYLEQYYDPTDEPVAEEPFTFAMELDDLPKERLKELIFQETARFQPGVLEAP
Mitogen-activated protein kinase 11 (Homo sapiens), sequence (Q15759 whole entry): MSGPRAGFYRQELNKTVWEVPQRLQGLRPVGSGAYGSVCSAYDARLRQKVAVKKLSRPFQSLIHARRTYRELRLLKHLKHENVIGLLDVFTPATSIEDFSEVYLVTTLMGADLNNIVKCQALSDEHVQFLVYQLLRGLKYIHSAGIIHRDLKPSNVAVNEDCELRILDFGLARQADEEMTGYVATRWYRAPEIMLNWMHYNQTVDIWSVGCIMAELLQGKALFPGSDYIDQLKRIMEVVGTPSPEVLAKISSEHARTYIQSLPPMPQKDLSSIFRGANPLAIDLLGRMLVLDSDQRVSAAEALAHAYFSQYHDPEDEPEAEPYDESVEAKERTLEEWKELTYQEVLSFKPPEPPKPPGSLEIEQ
SRSF protein kinase 3 (Homo sapiens), sequence (Q9UPE1 whole entry): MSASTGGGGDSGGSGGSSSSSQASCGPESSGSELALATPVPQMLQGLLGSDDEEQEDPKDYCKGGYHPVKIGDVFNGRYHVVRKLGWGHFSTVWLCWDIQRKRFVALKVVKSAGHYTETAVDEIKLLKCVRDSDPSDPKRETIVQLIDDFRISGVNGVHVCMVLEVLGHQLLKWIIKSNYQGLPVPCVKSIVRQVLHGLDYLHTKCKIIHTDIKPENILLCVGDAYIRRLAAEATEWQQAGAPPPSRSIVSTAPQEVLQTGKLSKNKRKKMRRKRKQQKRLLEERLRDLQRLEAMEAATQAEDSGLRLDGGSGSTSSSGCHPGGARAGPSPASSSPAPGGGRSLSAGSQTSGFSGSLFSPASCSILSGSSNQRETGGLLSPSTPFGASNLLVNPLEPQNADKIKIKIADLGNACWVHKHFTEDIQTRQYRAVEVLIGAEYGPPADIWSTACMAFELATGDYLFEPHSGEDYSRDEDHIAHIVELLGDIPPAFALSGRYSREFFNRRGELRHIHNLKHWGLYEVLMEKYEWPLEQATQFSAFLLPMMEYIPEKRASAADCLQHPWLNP
Phosphatidylinositol 4-kinase beta (Homo sapiens), sequence (Q9UBF8 2-816 limits assumed): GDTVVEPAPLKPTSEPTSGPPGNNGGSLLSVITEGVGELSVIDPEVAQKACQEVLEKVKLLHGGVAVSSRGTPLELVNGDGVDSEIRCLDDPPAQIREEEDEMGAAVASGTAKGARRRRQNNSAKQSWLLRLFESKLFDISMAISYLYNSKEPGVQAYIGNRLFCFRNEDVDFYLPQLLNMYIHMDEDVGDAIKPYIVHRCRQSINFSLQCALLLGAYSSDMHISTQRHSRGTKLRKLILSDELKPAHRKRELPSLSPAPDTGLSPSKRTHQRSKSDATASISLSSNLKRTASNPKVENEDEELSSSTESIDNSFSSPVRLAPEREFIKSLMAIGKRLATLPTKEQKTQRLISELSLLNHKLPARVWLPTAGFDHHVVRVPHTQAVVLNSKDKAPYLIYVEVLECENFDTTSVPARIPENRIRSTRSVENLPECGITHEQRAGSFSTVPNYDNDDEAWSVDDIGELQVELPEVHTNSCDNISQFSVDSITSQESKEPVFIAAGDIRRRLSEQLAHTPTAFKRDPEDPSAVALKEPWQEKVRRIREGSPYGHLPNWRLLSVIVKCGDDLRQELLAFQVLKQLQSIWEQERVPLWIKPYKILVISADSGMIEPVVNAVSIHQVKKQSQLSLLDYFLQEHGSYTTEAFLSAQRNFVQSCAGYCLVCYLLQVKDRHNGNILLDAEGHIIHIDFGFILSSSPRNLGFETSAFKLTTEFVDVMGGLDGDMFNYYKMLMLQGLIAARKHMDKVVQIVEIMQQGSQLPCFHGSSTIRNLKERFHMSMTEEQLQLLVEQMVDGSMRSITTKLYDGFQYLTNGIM
Mitogen-activated protein kinase 14 (Homo sapiens), sequence (Q16539 whole entry): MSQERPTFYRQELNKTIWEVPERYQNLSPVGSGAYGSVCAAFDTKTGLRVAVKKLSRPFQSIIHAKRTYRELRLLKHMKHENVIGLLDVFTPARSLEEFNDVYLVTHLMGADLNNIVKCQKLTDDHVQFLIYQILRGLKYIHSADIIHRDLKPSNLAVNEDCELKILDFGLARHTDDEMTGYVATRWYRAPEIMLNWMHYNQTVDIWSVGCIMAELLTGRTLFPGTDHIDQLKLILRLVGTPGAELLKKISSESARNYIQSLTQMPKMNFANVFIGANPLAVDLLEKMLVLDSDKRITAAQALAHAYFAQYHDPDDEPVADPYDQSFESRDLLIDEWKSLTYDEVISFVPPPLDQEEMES
Phosphatidylinositol 4,5-bisphosphate 3-kinase catalytic subunit alpha isoform (Homo sapiens), sequence (P42336 whole entry, canonical isoform): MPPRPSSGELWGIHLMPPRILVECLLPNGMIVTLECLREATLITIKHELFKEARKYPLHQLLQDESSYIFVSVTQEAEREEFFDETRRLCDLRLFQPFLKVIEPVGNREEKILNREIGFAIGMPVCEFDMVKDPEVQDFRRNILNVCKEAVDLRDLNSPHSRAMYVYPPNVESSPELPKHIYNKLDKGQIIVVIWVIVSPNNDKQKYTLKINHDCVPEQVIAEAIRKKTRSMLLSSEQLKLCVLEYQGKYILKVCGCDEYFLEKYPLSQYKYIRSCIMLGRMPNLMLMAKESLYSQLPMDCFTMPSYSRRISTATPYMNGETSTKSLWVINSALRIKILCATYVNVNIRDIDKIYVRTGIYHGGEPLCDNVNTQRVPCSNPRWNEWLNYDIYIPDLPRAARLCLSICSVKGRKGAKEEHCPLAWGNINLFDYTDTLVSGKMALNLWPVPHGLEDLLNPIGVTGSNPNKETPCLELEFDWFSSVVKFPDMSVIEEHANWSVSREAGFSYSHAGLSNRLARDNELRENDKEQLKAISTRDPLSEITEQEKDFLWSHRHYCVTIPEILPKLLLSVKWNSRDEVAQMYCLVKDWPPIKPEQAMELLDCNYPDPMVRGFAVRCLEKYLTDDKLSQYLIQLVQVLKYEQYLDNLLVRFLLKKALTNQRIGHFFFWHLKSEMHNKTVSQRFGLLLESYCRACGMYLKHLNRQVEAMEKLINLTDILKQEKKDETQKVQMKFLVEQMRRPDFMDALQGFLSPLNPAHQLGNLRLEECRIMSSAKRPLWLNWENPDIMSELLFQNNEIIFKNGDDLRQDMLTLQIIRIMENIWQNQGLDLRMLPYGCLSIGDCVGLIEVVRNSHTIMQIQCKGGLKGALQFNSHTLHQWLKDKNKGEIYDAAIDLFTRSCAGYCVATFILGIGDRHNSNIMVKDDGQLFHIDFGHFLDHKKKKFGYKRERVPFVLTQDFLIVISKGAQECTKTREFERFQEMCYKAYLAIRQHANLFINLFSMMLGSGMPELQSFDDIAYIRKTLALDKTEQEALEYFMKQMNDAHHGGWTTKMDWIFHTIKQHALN
SRSF protein kinase 1 (Homo sapiens), sequence (Q96SB4 whole entry): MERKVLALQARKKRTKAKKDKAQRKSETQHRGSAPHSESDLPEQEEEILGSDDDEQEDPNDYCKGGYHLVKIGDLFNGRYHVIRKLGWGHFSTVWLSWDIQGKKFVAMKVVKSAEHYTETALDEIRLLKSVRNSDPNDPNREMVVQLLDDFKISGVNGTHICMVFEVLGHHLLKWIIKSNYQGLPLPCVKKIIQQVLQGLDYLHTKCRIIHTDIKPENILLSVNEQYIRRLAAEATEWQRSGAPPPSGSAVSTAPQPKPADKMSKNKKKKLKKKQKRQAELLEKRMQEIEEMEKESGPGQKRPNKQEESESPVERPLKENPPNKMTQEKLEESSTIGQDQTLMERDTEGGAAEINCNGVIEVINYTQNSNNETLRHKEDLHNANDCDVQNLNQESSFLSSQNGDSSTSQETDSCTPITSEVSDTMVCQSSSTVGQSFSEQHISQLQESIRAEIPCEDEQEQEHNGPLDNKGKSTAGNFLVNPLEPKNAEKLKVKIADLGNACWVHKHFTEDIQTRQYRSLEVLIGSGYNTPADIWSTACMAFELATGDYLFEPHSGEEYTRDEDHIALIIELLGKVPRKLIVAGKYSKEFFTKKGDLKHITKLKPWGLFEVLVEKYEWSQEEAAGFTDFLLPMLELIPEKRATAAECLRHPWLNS

Turning to `COc1cc2c(cc1Nc1nc(N3CCc4ccccc43)c3cc[nH]c3n1)N(C(=O)CN(C)C)CC2`, the inhibition in [1] worked out at 1.51%; in [2] it was 0.87%; in assay [3] it was 1.46%; in assay [4], 3.41%; in [5], 3.7%; in [6], 2.84%. Also, the inhibition in assay [7] is 1.85%; in assay [8] it was 0.4%; in [9], 2.2%; in assay [10] it was 0.57%; in assay [11], 1.21%; in [12], -1.43%. Moreover, the inhibition in assay [13] was -3.76%; in assay [14] it was 0.76%; in assay [15], 2.92%; in assay [16] it was 1.22%; in assay [17] it was 3.33%; in assay [18], 1.21%. For the same compound, the inhibition in assay [19] is 2.11%; in assay [20], 0.07%.
Consider `Cc1cccc(-c2n[nH]cc2-c2ccc3ncccc3n2)n1`, for which the inhibition in assay [1] is 0.82%; in assay [2], -1.48%; in assay [3] it was -0.43%; in assay [4], 2.51%; in assay [5], 12%; in assay [6], -0.93%. In addition, the inhibition in assay [7] was 0.8%; in [8], 1.23%; in assay [9] it was -0.48%; in assay [10], 0.84%; in assay [11] it was 0.57%; in assay [12] it was -1.35%. Moreover, the inhibition in assay [13] is -1.16%; in assay [14] it was -0.95%; in assay [15], 1.78%; in assay [16] it was -0.15%; in assay [17] it was 0.53%; in assay [18] it was 1.57%. Also, the inhibition was 4.48% in [19] and -2.56% in assay [20].
`Cc1ccc(NC(=O)c2ccnc(N3CCCC3)c2)cc1-c1ccc(C(=O)NCC2CC2)cc1`: the inhibition in assay [1] is 3.65%; in assay [2], -0.5%; in assay [3], -0.3%; in assay [4], 38.3%; in [5], 79.6%; in assay [6], 40.9%. Besides, the inhibition is 78.9% in [7]; 3.45% in [8]; 5.79% in assay [9]; 4.49% in [10]; 4.14% in assay [11]; -2.03% in [12]. Also, the inhibition in [13] was -3.61%; in assay [14], 4.02%; in assay [15] it was 14.5%; in [16] it was 3.4%; in [17] it was 14.4%; in assay [18] it was -4.29%. The inhibition in assay [19] was -0.13%; in [20], -0.32%.
Regarding `CC1=C(C(=O)Nc2ccc3[nH]ncc3c2)C(c2ccc(F)cc2)NC(=O)N1` (stereo not given), the inhibition is 3.56% in [1]; -2.61% in [2]; -0.84% in assay [3]; 2.74% in assay [4]; 6.99% in [5]; 2.94% in assay [6]. For the same compound, the inhibition was 3.88% in assay [7]; 0.78% in assay [8]; 2.31% in assay [9]; 0.89% in [10]; 1.7% in assay [11]; -0.16% in [12]. The inhibition in assay [13] is -1.24%; in assay [14] it was 2.51%; in assay [15], 5.96%; in assay [16] it was 2.41%; in [17], 3.62%; in assay [18] it was 1.44%. The inhibition came to 1.28% in assay [19] and 1.05% in assay [20].
As for `CCCN1CCC=C(c2ccc(Nc3nc(Nc4ccccc4C(N)=O)c4cc[nH]c4n3)c(C)c2)C1`, the inhibition in assay [1] was 11.3%; in [2] it was 4.11%; in assay [3], 12.7%; in assay [4] it was 4.64%; in assay [5], 7.87%; in [6] it was 2.75%. Also, the inhibition in [7] is 7.8%; in assay [8], 4.35%; in assay [9] it was 8.15%; in assay [10], 3.52%; in assay [11], 6.14%; in [12], -2.75%. The inhibition in assay [13] is 12%; in assay [14], 4.1%; in [15] it was 19.9%; in assay [16], 1.79%; in assay [17], 17.8%; in assay [18], -1.7%. Also, the inhibition is -0.01% in assay [19] and 0.57% in [20].
With `Cn1cc(C=C2C(=O)Nc3cccnc32)c2ccccc21`, the inhibition is 2.73% in assay [1]; -0.25% in assay [2]; -0.47% in assay [3]; 3.62% in assay [4]; 7.85% in assay [5]; 3.65% in assay [6]. Besides, the inhibition is 5.58% in [7]; -0.63% in assay [8]; 2.23% in assay [9]; 2.25% in assay [10]; 2.65% in [11]; -3.21% in assay [12]. Moreover, the inhibition in assay [13] is -4.48%; in assay [14], 2.82%; in [15] it was 7.17%; in assay [16], 1.38%; in assay [17] it was 3.54%; in [18] it was 0.42%. Besides, the inhibition in [19] is 4.05%; in [20], -3.04%.
With `NC(=O)c1cccc(Nc2nccc(Nc3cccc4[nH]ncc34)n2)c1`, the inhibition was 1.82% in assay [1]; 0.19% in assay [2]; 3.95% in assay [3]; 4.23% in [4]; 2.87% in assay [5]; -1.99% in [6]. Further, the inhibition in assay [7] was 3.32%; in assay [8], -0.37%; in [9], 1.26%; in assay [10], -1.53%; in [11] it was 1.3%; in [12], 1.99%. The inhibition in assay [13] was 2.55%; in [14], -1.08%; in assay [15] it was 6.41%; in [16], 1.39%; in assay [17], 10.7%; in assay [18], 4.75%. Besides, the figures for the inhibition in assay [19] and in assay [20] were 10.2% and -1.36%, respectively.

Usually inhibition stands for the change of the read-out against control, counted positive when it falls.
